We go through 40 molecules from PubChem BioAssay (Tox21).

The structures appear in SMILES notation. Inconclusive results are not listed. Entries that show only a call come without a potency. Calls of active or inactive are those of the source. Calls come from the whole dose curve; as a rule, active = well fitted inhibition curve with a large enough effect in the repeat runs; inconclusive = weak or mixed curves; inactive = no such curve, though single readings can be large or run the other way.
Potency is the fitted concentration of half-maximal effect.

Chain of Cytochrome P450 2C19 (Homo sapiens) (P33261 whole entry, looked up): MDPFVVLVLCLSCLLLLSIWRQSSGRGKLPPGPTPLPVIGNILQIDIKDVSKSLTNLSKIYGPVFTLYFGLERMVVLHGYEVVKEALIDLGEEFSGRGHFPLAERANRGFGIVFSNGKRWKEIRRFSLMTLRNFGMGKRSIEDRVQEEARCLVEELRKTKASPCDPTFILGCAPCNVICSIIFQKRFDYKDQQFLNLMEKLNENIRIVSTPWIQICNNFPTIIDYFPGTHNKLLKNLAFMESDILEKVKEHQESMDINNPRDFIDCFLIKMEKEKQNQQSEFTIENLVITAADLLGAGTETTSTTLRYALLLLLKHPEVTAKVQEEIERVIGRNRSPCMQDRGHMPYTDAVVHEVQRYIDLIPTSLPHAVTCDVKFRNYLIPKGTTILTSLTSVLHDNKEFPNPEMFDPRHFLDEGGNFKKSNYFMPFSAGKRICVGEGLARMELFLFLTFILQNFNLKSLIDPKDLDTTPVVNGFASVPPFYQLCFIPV

The test addresses Cytochrome P450 2C19 (Homo sapiens) (UniProt P33261). The test can be described thus: Cytochrome P450 Family 2 Subfamily C Member 19 (CYP2C19) small molecule antagonists: luciferase reporter qHTS assay (AID 1671197). Note: nearly all actives have a fitted effect of over 65% in size. To be noted: P450-Glo CYP2C19 enzyme, luciferin luminescence, 1 h; series mostly up to 115 µM. An excerpt:
National Center for Advancing Translational Sciences [NCATS]
U.S. Environmental Protection Agency [EPA]
National Institutes of Environmental Health Sciences [NIEHS]
National Toxicology Program [NTP]
U.S. Food and Drug Administration [FDA]
Cytochrome P450 (CYP) enzymes are membrane-bound hemeproteins that play a key role in metabolism of drugs and xenobiotics. Evaluation of the effect of chemicals on CYP isozymes is useful to minimize the adverse drug reactions and toxicities in drug development process. Tox21 chemicals were tested for their effect on CYP enzyme activities by using P450-Glo (TM) screening systems (Promega Corporation, Madison, WI). These systems provide a luminescent method containing proluciferin substrates and are converted to luciferin products by CYP isozymes. The luciferin products formed are detected with a luciferin detection reagent, and the amount of light produced is proportional to CYP activity. P450-Glo (TM) CYP2C19 screening system (Catalog. No. V9880) was used to detect the compounds that interfere in CYP2C19 activity. The positive control compound used for CYP2C19 assay is ketoconazole (Sigma-Aldrich, St. Louis, MO).
Tox21 Assay Protocol Summary:
Two ul of enzyme-substrate mix was dispensed into medium binding white/solid 1536-well plates (Greiner Bio-One North America Inc., Monroe, NC) using a BioRaptr Flying Reagent Dispenser (FRD, Beckman Coulter, Brea, CA). Compounds dissolved in DMSO and positive control (ketoconazole) were transferred to the assay plates at 23 nl using a Pintool station (Wako, San Diego, CA). The assay plates were incubated at room temperature for 10 min. Then 2 ul of NADPH regeneration solution was added to each well of the assay plates using an FRD and incubated at 37C for 1 h. The reaction was stopped by adding 4 ul of detection reagent using an FRD and after 20 min incubation at room temperature the luminescence signal was measured using a ViewLux plate reader (Perkin Elmer, Shelton, CT). Data were expressed as relative luminescence units.
Background: Reporter assays use an easily measured gene product as a stand-in for the process of interest.
As for `c1ccc(CCNc2nc(-c3ccccc3)cs2)cc1`, the Potency is 2.75 µM (active). The same measure, in the same setting: under `CC(C)(C)NCC(O)COc1ccc(NC(=O)NC2CCCCC2)cc1` (stereo not given) stands “inactive”; under `CCN(CC)CC(=O)OCC(=O)[C@@]1(O)CC[C@H]2[C@@H]3CCC4=CC(=O)CC[C@]4(C)[C@H]3[C@@H](O)C[C@@]21C`, “inactive”; under `COc1ccc(C(=O)c2ccc(C)cc2)c(O)c1`, 5.08 µM (active). On the same count and under the same terms, next, `CC1(C)C(=O)NC(=O)N1CO`: “inactive”; `C/C=C1\[C@H]2C=C(C)C[C@]1(N)c1ccc(=O)[nH]c1C2`: “inactive”; `C=C[Si]1(C)O[Si](C)(C=C)O[Si](C)(C=C)O[Si](C)(C=C)O1` (stereo not given): 63.3 µM (active).

In the case of `COC=O`, the activity change, negative = inhibition is 14.6% [at 10.5 µM] (inactive). In the case of `CCC(C)C1N=C(C)C(C)S1` (stereo not given), the Potency is 39.9 µM (active). The same measure, in the same setting: under `OCCOc1cccc(OCCO)c1` stands “inactive”; under `CCCN(C1CCN(C(=O)C2CCNCC2)CC1)[C@@H]1CCc2ccc(OC)cc2C1`, “inactive”; under `CCc1ccc2c(c1)C(=O)c1ccccc1C2=O`, 11.2 µM (active).

`CC(C)Cc1nccs1`: the Potency was 40.7 µM (active). For `CC(C)(Cc1c[nH]c2ccccc12)NCC(O)COc1ccccc1C#N` (stereo not given), the Potency entry is “inactive”.

Take `C[C@]12CCC(=O)C=C1[C@@H]1C[C@@H]1[C@H]1[C@@H]3[C@@H]4C[C@@H]4[C@@]4(CCC(=O)O4)[C@@]3(C)CC[C@@H]12`: the Potency was 0.871 µM (active). On to `Nc1ccc(F)cc1F`, for which the Potency entry was “inactive”. On the same count and under the same terms, next, `COc1ccc(/C=C/S(=O)(=O)NC(=O)c2ccc(C)cc2Cl)cc1`: “inactive”; `FC(F)(Cl)C(F)(Cl)Cl`: “inactive”. Turning to `CC(C)(C)N`, the Potency result was “inactive”. Same read-out and setting: under `CCOC(OCC)OCC` stands “inactive”; under `Cc1c(Cl)cccc1Nc1ccccc1C(=O)O`, “inactive”. On the same count and under the same terms, under `CCCCCCCCCCCC(=O)OCC` stands “inactive”; under `OCCCO`, “inactive”; under `Sc1nc(S)nc(S)n1`, “inactive”. For the molecule `CCCCC(CC)COCCC#N` (stereo not given), the Potency entry is “inactive”. Turning to `C=C(C)C(=O)OCCCCCCCCCCOC(=O)C(=C)C`, the Potency result was “inactive”.

For the molecule `c1ccc(CN(Cc2ccccc2)Cc2ccccc2)cc1`, the Potency was 5.64 µM (active).

Take `CO[C@@H]1[C@@H](O[C@@H]2O[C@H](C)[C@@H](O[C@H]3C[C@@](C)(O)[C@@H](O)[C@H](C)O3)[C@H](N(C)C)[C@H]2O)[C@@H](CC=O)C[C@@H](C)[C@@H](O[C@@H]2CC[C@H](N(C)C)[C@@H](C)O2)/C=C/C=C/C[C@@H](C)OC(=O)C[C@H]1OC(C)=O`: the Potency entry was “inactive”. Still for that read-out and setting: under `Cc1nc(C)c(C)nc1C` stands “inactive”; under `CCCCCCOC(=O)c1ccccc1`, “inactive”. The same measure, in the same setting: next, `C/C(=C(\CCO)SS/C(CCO)=C(\C)N(C=O)Cc1cnc(C)nc1N)N(C=O)Cc1cnc(C)nc1N`: “inactive”. The same measure, in the same setting: under `CC(C)CCCCCOC(=O)CS` stands “inactive”; under `CCc1ccc(C(=O)C(C)CN2CCCCC2)cc1` (stereo not given), 4.9 µM (active); under `O=C1OC(=O)C2CC=CCC12` (stereo not given), 80 µM (active).

In the case of `O=C(OCCCCCOC(=O)c1ccccc1)c1ccccc1`, the Potency is 56.4 µM (active). As for `CCCCCCCCCCCCCCCCC(=O)O`, the Potency result is “inactive”. On to `Cc1cc(C)c(C)c(O)c1`, for which the Potency result is “inactive”. The same measure, in the same setting: under `CC(=O)Nc1ccn(C2COC(COC(=O)c3ccccc3)O2)c(=O)n1` (stereo not given) stands “inactive”; under `O=C(Cl)c1cc(Cl)cc(Cl)c1`, “inactive”. Same read-out and setting: next, `COc1ccc(C(=O)Nc2ccccc2)cc1[N+](=O)[O-]`: 35.9 µM (active).
